From PubChem BioAssay (NCI) come the findings set out here.

Each structure is given as a SMILES string. Compounds without any hit were thinned out: in the full panel of roughly 83,000, 20% have a hit.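 Method: cells in 96-well plates; compound added at one concentration; 48 h incubation; percent growth measured; values under 10 scored active.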 Unmarked numbers belong to inactive results. Active and inactive are the calls of the source.

The test system of the first assay is SF-295 CNS. As to the kind of experiment: NCI-60 one-dose screen, 48 h (100 = growth as untreated, 0 = no growth, -100 = all killed). The conditions noted are these: 10 µM unless noted.
For `O=c1[nH]c(=S)[nH]c(=O)n1Cc1cccc2ccccc12`, the growth is 77.4%.

On to `C=CC(=O)N1CC2(CCC(n3nc(-c4ccc(Oc5ccccc5)cc4)c4c(N)ncnc43)CC2)C1`, for which the growth is -13.9% (active). On to `Cc1nc(NC(=O)COc2cccc(/C=C3\COc4ccccc4C3=O)c2)sc1C`, for which the growth is 25.3%. The same measure, in the same setting: the result for `Cc1ccc(N=c2nc3sc4c(C)ccc(C)c4n3c(N)c2C#N)cc1` reads 91.1%. As to `CN1CCN(c2nc(-c3ccncc3)nc3sc4c(c23)CCCCCC4)CC1`, the growth was 57.2%. Turning to `Nc1ccccc1-c1n[nH]c(=O)[nH]c1=O`, the growth was 79%.

For `CCOC(=O)C1=C(C)N2C(=NC3=C(CCCC/C3=C\c3cc(OC)c(OC)c(OC)c3)C2c2cc(OC)c(OC)c(OC)c2)S1` (configuration not stated), the growth is 56.5%. The same measure, in the same setting: the result for `Cc1ccc2c(c1)c(Sc1ccc(C(=O)NO)cc1)c1n2CN(C)CC1` reads 11.8%. As to `CC(=O)Nc1ccccc1-c1n[nH]c(=O)[nH]c1=O`, the growth is 98.1%. In the case of `N#Cc1ccc(C(F)(F)F)nc1N1CCC(C(=O)Nc2ccc(Cl)cc2)CC1`, the growth was 65.5%. The same measure, in the same setting: the result for `O=c1[nH]c(-c2ccccn2)nc2sc3c(c12)CCCCCC3` reads -6% (active); that for `CN1CCc2c(c3ccccc3c3ccccc23)C1`, 45.1%; that for `FC(F)(F)c1ccc2c(c1)n1cnnc1c1nncn21`, 89.2%. With `CC[Si](CC)(CC)OC1[C@@H](O[Si](CC)(CC)CC)[C@@H](CNC(=O)NC)O[C@H]1n1cnc2c(NC(=O)Nc3ccccc3)ncnc21` (some centres not stated), the growth is 59%. For `CCOC(=O)C1=C(C)N2C(=NC3=C(CCCC/C3=C\c3ccccc3)C2c2ccccc2)S1` (configuration not stated), the growth is 74%. Take `Nc1c(Br)cc(Br)cc1-c1n[nH]c(=O)[nH]c1=O`: the growth was 98%.

As to `c1ccc(-c2nc(N3CCOCC3)c3c4c(sc3n2)CCCCCC4)nc1`, the growth was 6.04% (active). Regarding `CC(C)(C)[Si](C)(C)OC1[C@@H](CNC(=O)NC(=O)CCl)O[C@@H](n2cnc3c(N)ncnc32)[C@H]1O[Si](C)(C)C(C)(C)C` (some centres not stated), the growth was -57.4% (active). Regarding `O=c1[nH]c(-c2ccncc2)nc2sc3c(c12)CCCCCC3`, the growth is 53.2%.

A further assay has as its system SF-539 CNS. Described as above. Particulars: 10 µM unless noted.
As for `O=C(NCc1ccco1)C1CCN(S(=O)(=O)c2ccc(Cl)cc2)CC1`, the growth was 80.9%. `C(=C\c1ccccc1)/CN1CCN(C(c2ccccc2)c2ccccc2)CC1`: the growth was 90.7%.

Turning to `O=C(Nc1nc2ccccc2[nH]1)C(=O)Nc1nc2ccccc2[nH]1`, the growth is 95.8%. For the compound `Brc1ccccc1Nc1ccc2nnc(-c3ccncc3)n2n1`, the growth was 104%. The same measure, in the same setting: then `COC(=O)[C@@H]1CCCN1C(=O)[C@@H]1CCCN1C(=O)[C@@H](Cc1c[nH]c2ccccc12)NC(=S)Nc1cc(C(F)(F)F)cc(C(F)(F)F)c1`, with 89.4%. Still for that read-out and setting: the result for `COc1ccc(C2OCC(C)(C)CO2)cc1OC` reads 104%. Turning to `O=c1[nH]c(=S)[nH]c(=O)n1Cc1cccc2ccccc12`, the growth was 103%.

In the case of `C=CC(=O)N1CC2(CCC(n3nc(-c4ccc(Oc5ccccc5)cc4)c4c(N)ncnc43)CC2)C1`, the growth was -94.4% (active). On to `Cc1nc(NC(=O)COc2cccc(/C=C3\COc4ccccc4C3=O)c2)sc1C`, for which the growth was -63.9% (active).

As for `Cc1ccc(N=c2nc3sc4c(C)ccc(C)c4n3c(N)c2C#N)cc1`, the growth is 99.1%. Still for that read-out and setting: then `CN1CCN(c2nc(-c3ccncc3)nc3sc4c(c23)CCCCCC4)CC1`, with 54.4%; and `Nc1ccccc1-c1n[nH]c(=O)[nH]c1=O`, with 101%. `CCOC(=O)C1=C(C)N2C(=NC3=C(CCCC/C3=C\c3cc(OC)c(OC)c(OC)c3)C2c2cc(OC)c(OC)c(OC)c2)S1` (configuration not stated): the growth is 79.9%. As for `Cc1cc(=O)[nH]n1-c1cc(Cl)ccc1N`, the growth was 102%.

Consider `COCCOC1=C(Cl)C(=O)c2ccccc2C1=O`, for which the growth is -10.4% (active). With `Cc1nn2c(-c3nc4ccc(Cl)cc4[nH]3)c(-c3ccc(F)cc3)nc2s1`, the growth was 97.1%. With `Oc1ccc(Cl)cc1CNc1nc2ccccc2[nH]1`, the growth is -50.9% (active).

On to `CN([N-]C(=O)CC(=O)[N-]N(C)C(=S)c1ccccc1)C(=S)c1ccccc1.[Cu+2]`, for which the growth is -69.3% (active).

Regarding `COc1ccc(-c2nc3sc(C)nn3c2-c2nc3cc(C)c(C)cc3[nH]2)cc1`, the growth was 95%. For the compound `Cc1ccc2c(c1)c(Sc1ccc(C(=O)NO)cc1)c1n2CN(C)CC1`, the growth is -35.1% (active). On the same count and under the same terms, the result for `FC(F)(F)c1cc(CNc2ncc(Br)c(Cl)n2)cc(C(F)(F)F)c1` reads 97%; that for `O=C1C(OCCOc2ccccc2)=C(OCCOc2ccccc2)C(=O)c2ccccc21`, 94.9%; that for `CC(=O)Nc1ccccc1-c1n[nH]c(=O)[nH]c1=O`, 91.3%.

For the compound `N#Cc1ccc(C(F)(F)F)nc1N1CCC(C(=O)Nc2ccc(Cl)cc2)CC1`, the growth was 100%. For `COc1cccc(Nc2nc(NCCO)c3ccccc3n2)c1`, the growth is 81.5%. `O=c1[nH]c(-c2ccccn2)nc2sc3c(c12)CCCCCC3`: the growth was 61.7%. `CC(=O)Nc1ccc(Sc2ccc([N+](=O)[O-])o2)cc1`: the growth was 15.3%. Same read-out and setting: then `CN1CCc2c(c3ccccc3c3ccccc23)C1`, with 50.8%; and `FC(F)(F)c1ccc2c(c1)n1cnnc1c1nncn21`, with 114%. As to `CC(C)OC1=C(Cl)C(=O)c2ccccc2C1=O`, the growth was 38.4%. On the same count and under the same terms, the result for `CC[Si](CC)(CC)OC1[C@@H](O[Si](CC)(CC)CC)[C@@H](CNC(=O)NC)O[C@H]1n1cnc2c(NC(=O)Nc3ccccc3)ncnc21` (some centres not stated) reads 99%. For `Cc1ccc2nc(NC(=O)CSC(=S)N3CCN(C)CC3)sc2c1`, the growth was 100%. Regarding `CCCOC(=O)c1ccc2c(c1)[N+](=O)C(C(=O)c1ccccc1)=C(C(F)(F)F)[N+]2=O`, the growth is -95% (active). On to `CCOC(=O)C1=C(C)N2C(=NC3=C(CCCC/C3=C\c3ccccc3)C2c2ccccc2)S1` (configuration not stated), for which the growth was 99.3%. With `Nc1c(Br)cc(Br)cc1-c1n[nH]c(=O)[nH]c1=O`, the growth is 92.5%. As to `c1ccc(-c2nc(N3CCOCC3)c3c4c(sc3n2)CCCCCC4)nc1`, the growth was 77%. On to `CC(C)(C)[Si](C)(C)OC1[C@@H](CNC(=O)NC(=O)CCl)O[C@@H](n2cnc3c(N)ncnc32)[C@H]1O[Si](C)(C)C(C)(C)C` (some centres not stated), for which the growth is 15%. Same read-out and setting: then `O=c1[nH]c(-c2ccncc2)nc2sc3c(c12)CCCCCC3`, with 82.6%.
